What follows are sequences tested against BBS5 (assay: pooled miR-30 sensor sort-seq; sequence = guide strand). Conditions: shRNA.
Further: reference of the scale not given here.

Sequence | sensor-assay potency score (higher = more potent)
TTTATCATATACATGTTCTTGT | 0.705
TTAGAGTTAGCAGTCCTTGTTG | -0.252
TTTTATCATATACATGTTCTTG | -0.69
TTGAATTTGTTCGACTGTCAGA | -0.412
TTTCCTTAACTGATTCTTGTAG | -0.239
AACATATCCACCACTCTGCTGA | -0.129
TTCGACTGTCAGAGCTTCGAGC | -0.723
TATCATATACATGTTCTTGTGG | -0.0827
TTCTACATCATCTTGAATTTGT | -0.245
AAATTTTGAATCTCTAATCTTT | -0.135
TAAATATAAATTCAAAACGAGT | -1.56
TTAGTATATAGAGAGCTTCAGT | -0.624

What follows are sequences tested against BCAR3 in the same assay as above. Conditions: shRNA.

Sequence | sensor-assay potency score (higher = more potent)
TTGACTTGTGCACCTTTGCTGC | -0.561
TTGAATTTCTCATATCTCTCTG | 0.778
TCTGATTGACTTGTGCACCTTT | 0.95
TTGGTGAACAGTTCTTTTGCAC | 0.174
TGAATTTCTCATATCTCTCTGT | 0.413
TTGAGGGACAAGGCTCTTCTGT | -0.76
TAACCTTGTGATCTGTGGCATT | -0.946
TTTTCTAACCTTGTGATCTGTG | -0.0388
TTGAGGAACGGCACCTTGCAGG | -0.594
TCGCATTTGAAATTCAGTCTTG | -0.471
TTGCACGTTTCAACATTGCTGT | -0.296
TAGGAAGTCACCATCTCGCTGC | 0.641

The sequences below were run against BCL11A in the same assay as above. Conditions: shRNA.

Sequence | sensor-assay potency score (higher = more potent)
TATCATTTGATTGTCCACTTGA | 0.591
TTGACAACCAAGTAGATCTGGA | 0.0039
TAAAAGACAACATAGAATGTAT | 0.0879
TTCACATTTGTAAACGTCCTTC | -0.693
TGAAATTTGAACGTCTTGCCGC | 0.0443
TAAACAATCGTCATCCTCTGGC | -0.0288
TACTATATAATCTTAAACCTTT | -0.147
TTAATTGTCCTATCTGAGCAGG | -0.599
TAGCATAGGAATCAACATGAGT | -0.704
ATAACAAGTAGAAAGAACCATC | -0.773
TTATTTTATACTCAACCTCTGT | -0.873
TTGCACTATATTATCCTGCCAA | -0.344
